Measurements from PubChem BioAssay AID1159580 (chemical genetic matrix, 2015).
Hit rate of the full screen: of about 5,500 compounds, about 2,000 (36%) were called active. Another 18% or so got no clear call; they are omitted. Cut-off read from the data, not from the text of the source: active = normalized growth mostly below about 0.91 (no sharp cut-off); inconclusive = no clear call, values can overlap the other calls; inactive = mostly above about 0.92. The list shows a part of the results.

Assay: chemical genetic growth profiling, strain panel (AID 1159580);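 note: tested at 20 µM; growth read once vehicle control cultures reached saturation at 30 °C; 1 = growth at the plate median or of vehicle wells; lower values mean less growth of the strain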
Conditions: growth OD

Measured: normalized growth

COC(=O)[C@]1(C)CC[C@]2(C)CC[C@]3(C)C4=CC=C5C(=CC(=O)C(O)=C5C)[C@]4(C)CC[C@@]3(C)[C@@H]2C1
inactive: S. cerevisiae deletion strains, locus YKL009W, strain mrt4, stronger effect = lower value 1.06 | S. cerevisiae deletion strains, locus YKL068W, stronger effect = lower value 0.961 | S. cerevisiae deletion strains, locus YKL085W, strain MDH1 (second series), stronger effect = lower value 1.01 | S. cerevisiae deletion strains, locus YKL085W, strain MDH1, stronger effect = lower value 1.01 | S. cerevisiae deletion strains, locus YKR026C, strain gcn3, stronger effect = lower value 0.941 | S. cerevisiae deletion strains, locus YKR091W, strain srl3, stronger effect = lower value 0.995 | S. cerevisiae deletion strains, locus YLL041C, strain sdh2, stronger effect = lower value 0.929 | S. cerevisiae deletion strains, locus YLR102C, strain apc9, stronger effect = lower value 0.983 | S. cerevisiae deletion strains, locus YLR371W, strain rom2, stronger effect = lower value 0.948 | S. cerevisiae deletion strains, locus YLR384C, strain iki3, stronger effect = lower value 0.96 | S. cerevisiae deletion strains, locus YML124C, strain tub3, stronger effect = lower value 0.956 | S. cerevisiae deletion strains, locus YMR078C, strain ctf18, stronger effect = lower value 0.934 | S. cerevisiae deletion strains, locus YMR307W, strain GAS1, stronger effect = lower value 0.65 | S. cerevisiae deletion strains, locus YNL250W, strain rad50, stronger effect = lower value 0.934 | S. cerevisiae deletion strains, locus YNL298W, strain CLA4, stronger effect = lower value 0.957 | S. cerevisiae deletion strains, locus YNL322C, strain KRE1 (second series), stronger effect = lower value 0.978 | S. cerevisiae deletion strains, locus YOL012C, strain htz1 0.412 | S. cerevisiae deletion strains, locus YOR001W, strain rrp6, stronger effect = lower value 0.918 | S. cerevisiae deletion strains, locus YOR136W, strain idh2, stronger effect = lower value 0.961 | S. cerevisiae deletion strains, locus YOR316C, strain cot1, stronger effect = lower value 0.962 | S. cerevisiae deletion strains, locus YPL106C, strain sse1, stronger effect = lower value 0.854 | S. cerevisiae deletion strains, locus YPR119W, strain clb2, stronger effect = lower value 0.957 | S. cerevisiae deletion strains, locus YPR141C, strain kar3, stronger effect = lower value 0.943
active: S. cerevisiae deletion strains, locus YJR043C, strain POL32, stronger effect = lower value 0.646 | S. cerevisiae deletion strains, locus YJR075W, strain HOC1, stronger effect = lower value 0.794 | S. cerevisiae deletion strains, locus YKL160W, strain elf1, stronger effect = lower value 0.702 | S. cerevisiae deletion strains, locus YKL190W, strain CNB1, stronger effect = lower value 0.712 | S. cerevisiae deletion strains, locus YKR001C, strain vps1, stronger effect = lower value 0.793 | S. cerevisiae deletion strains, locus YLL001W, strain dnm1, stronger effect = lower value 0.729 | S. cerevisiae deletion strains, locus YLL026W, stronger effect = lower value 0.887 | S. cerevisiae deletion strains, locus YLR027C, strain aat2, stronger effect = lower value 0.719 | S. cerevisiae deletion strains, locus YLR039C, strain RIC1, stronger effect = lower value 0.406 | S. cerevisiae deletion strains, locus YLR058C, strain SHM2, stronger effect = lower value 0.615 | S. cerevisiae deletion strains, locus YLR221C, strain rsa3, stronger effect = lower value 0.752 | S. cerevisiae deletion strains, locus YLR258W, strain gsy2, stronger effect = lower value 0.802 | S. cerevisiae deletion strains, locus YLR262C, strain YPT6 (second series), stronger effect = lower value 0.394 | S. cerevisiae deletion strains, locus YLR262C, strain YPT6, stronger effect = lower value 0.45 | S. cerevisiae deletion strains, locus YLR268W, strain sec22, stronger effect = lower value 0.832 | S. cerevisiae deletion strains, locus YLR320W, strain mms22, stronger effect = lower value 0.495 | S. cerevisiae deletion strains, locus YLR330W, strain CHS5, stronger effect = lower value 0.64 | S. cerevisiae deletion strains, locus YLR342W, strain FKS1 (second series), stronger effect = lower value 0.71 | S. cerevisiae deletion strains, locus YLR342W, strain FKS1, stronger effect = lower value 0.59 | S. cerevisiae deletion strains, locus YLR357W, strain rsc2, stronger effect = lower value 0.824 | S. cerevisiae deletion strains, locus YLR370C, strain arc18, stronger effect = lower value 0.797 | S. cerevisiae deletion strains, locus YLR418C, strain cdc73, stronger effect = lower value 0.383 | S. cerevisiae deletion strains, locus YML016C, strain PPZ1, stronger effect = lower value 0.781 | S. cerevisiae deletion strains, locus YML032C, strain rad52, stronger effect = lower value 0.873 | S. cerevisiae deletion strains, locus YML120C, strain ndi1, stronger effect = lower value 0.819 | S. cerevisiae deletion strains, locus YMR058W, strain fet3, stronger effect = lower value 0.115 | S. cerevisiae deletion strains, locus YMR125W, strain sto1, stronger effect = lower value 0.812 | S. cerevisiae deletion strains, locus YMR205C, strain PFK2, stronger effect = lower value 0.56 | S. cerevisiae deletion strains, locus YMR223W, strain ubp8, stronger effect = lower value 0.85 | S. cerevisiae deletion strains, locus YMR231W, strain pep5, stronger effect = lower value 0.863 | S. cerevisiae deletion strains, locus YMR263W, strain SAP30, stronger effect = lower value 0.803 | S. cerevisiae deletion strains, locus YNL067W, strain RPL9B, stronger effect = lower value 0.803 | S. cerevisiae deletion strains, locus YNL071W, strain lat1, stronger effect = lower value 0.347 | S. cerevisiae deletion strains, locus YNL128W, strain TEP1, stronger effect = lower value 0.548 | S. cerevisiae deletion strains, locus YNL209W, strain ssb2, stronger effect = lower value 0.454 | S. cerevisiae deletion strains, locus YNL233W, strain BNI4, stronger effect = lower value 0.811 | S. cerevisiae deletion strains, locus YNL248C, strain rpa49, stronger effect = lower value 0.887 | S. cerevisiae deletion strains, locus YNL271C, strain bni1, stronger effect = lower value 0.894 | S. cerevisiae deletion strains, locus YNL307C, strain MCK1, stronger effect = lower value 0.754 | S. cerevisiae deletion strains, locus YNL322C, strain KRE1, stronger effect = lower value 0.772 | S. cerevisiae deletion strains, locus YNR049C, strain mso1, stronger effect = lower value 0.878 | S. cerevisiae deletion strains, locus YNR052C, strain pop2, stronger effect = lower value 0.888 | S. cerevisiae deletion strains, locus YOL006C, strain TOP1, stronger effect = lower value 0.317 | S. cerevisiae deletion strains, locus YOL147C, strain pex11, stronger effect = lower value 0.91 | S. cerevisiae deletion strains, locus YOR061W, strain CKA2, stronger effect = lower value 0.744 | S. cerevisiae deletion strains, locus YOR069W, strain VPS5, stronger effect = lower value 0.836 | S. cerevisiae deletion strains, locus YOR070C, strain gyp1, stronger effect = lower value 0.678 | S. cerevisiae deletion strains, locus YOR080W, strain dia2, stronger effect = lower value 0.757 | S. cerevisiae deletion strains, locus YOR083W, strain WHI5, stronger effect = lower value 0.757 | S. cerevisiae deletion strains, locus YOR106W, strain vam3, stronger effect = lower value 0.574 | S. cerevisiae deletion strains, locus YOR144C, strain elg1, stronger effect = lower value 0.908 | S. cerevisiae deletion strains, locus YOR184W, strain ser1, stronger effect = lower value 0.645 | S. cerevisiae deletion strains, locus YOR265W, strain rbl2, stronger effect = lower value 0.747 | S. cerevisiae deletion strains, locus YOR270C, strain vph1, stronger effect = lower value 0.472 | S. cerevisiae deletion strains, locus YOR290C, strain snf2, stronger effect = lower value 0.515 | S. cerevisiae deletion strains, locus YPL051W, strain arl3, stronger effect = lower value 0.448 | S. cerevisiae deletion strains, locus YPL078C, strain atp4, stronger effect = lower value 0.65 | S. cerevisiae deletion strains, locus YPL240C, strain hsp82, stronger effect = lower value 0.81 | S. cerevisiae deletion strains, locus YPL241C, strain CIN2, stronger effect = lower value 0.898 | S. cerevisiae deletion strains, locus YPR163C, strain tif3, stronger effect = lower value 0.888 | S. cerevisiae deletion strains, locus YPR167C, strain met16, stronger effect = lower value 0.917 | S. cerevisiae deletion strains, strain wtn01, stronger effect = lower value 0.894 | S. cerevisiae strains, strain wild type, stronger effect = lower value 0.572
